Data on 26 molecules can be found in the supplement of paper PMC6522484.

Experiment [1] relates to DLD1. The experiment is described as follows: cell viability (CellTiter-Glo) relative to plate median (fraction of plate median); higher = more viable cells. As to conditions: 5 µM; treatment time 24 h; reporter: 7TFP. Put shortly:
(§1)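 Per-well firefly luciferase or CellTiterGlo luminescence, normalised to the plate median, is what is reported. It was measured in colorectal cancer cells with stable lentiviral TCF/Wnt firefly luciferase reporters after a 24 h treatment with library compounds at a final 5 µM. The mean of two independent replicates is given.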

Experiment [2] has as its system HCT116. The description is as above. As to conditions: 5 µM; treatment time 24 h; reporter: TCF4/Wnt. The procedure, abridged:
as §1

Experiment [3] concerns SW480. The experiment is described as above. As to conditions: 5 µM; treatment time 24 h; reporter: 7TFP. The procedure, abridged:
as §1

Experiment [4] concerns DLD1. The experiment is described as follows: TCF/Wnt firefly luciferase reporter signal relative to plate median (fraction of plate median); higher = higher Wnt reporter signal. As to conditions: 5 µM; treatment time 24 h; reporter: 7TFP. The procedure, abridged: as §1
(A reporter such as luciferase makes a cellular process visible.)

Experiment [5] concerns SW480. Described as above. As to conditions: 5 µM; treatment time 24 h; reporter: 7TFP. The procedure, abridged: as §1

± gives the standard deviation of the averaged measurements.

Take `COc1ccc(-c2cc(=O)c3cc(OC)ccc3o2)cc1`: the cell viability in experiment [1] is 0.967 ± 0.031; in experiment [2], 0.964 ± 0.065; in experiment [3] it was 0.998 ± 0.059. Besides, the figures for the “TCF/Wnt firefly luciferase reporter signal” value in experiment [4] and in experiment [5] were 1.17 ± 0.057 and 1.33 ± 0.014, respectively.

As to `CC(=O)O[C@H]1CC[C@]2(C)[C@H]3C(=O)C=C4[C@@H]5[C@@H](C)[C@H](C)CC[C@]5(C(=O)O)CC[C@@]4(C)[C@]3(C)CC[C@H]2C1(C)C`, the cell viability in experiment [1] came out at 1.005 ± 0.0071; in experiment [2], 1.05; in experiment [3], 0.993 ± 0.011. Moreover, the figures for the “TCF/Wnt firefly luciferase reporter signal” value in experiment [4] and in experiment [5] were 1 ± 0.16 and 1.09 ± 0.028, respectively.

`CCCCCC(C)N` (stereo not given): the cell viability in experiment [1] was 1.02 ± 0.066; in experiment [2] it was 1.09 ± 0.021; in experiment [3], 0.954 ± 0.0099. The “TCF/Wnt firefly luciferase reporter signal” value in experiment [4] came out at 1.14 ± 0.078; in experiment [5], 1.08 ± 0.057.

As for `CC1(C)S[C@@H]2[C@H](NC(=O)[C@H](C(=O)O)c3ccsc3)C(=O)N2[C@H]1C(=O)O`, the cell viability in experiment [1] worked out at 1.09 ± 0.092; in experiment [2] it was 1.045 ± 0.0071; in experiment [3], 1.03 ± 0.052. The “TCF/Wnt firefly luciferase reporter signal” value in experiment [4] came to 0.871 ± 0.069; in experiment [5], 1.075 ± 0.0071.

For the molecule `CCN(CC)CCCC(C)Nc1ccnc2cc(Cl)ccc12` (stereo not given), the cell viability in experiment [1] was 1.05 ± 0.096; in experiment [2] it was 1.04 ± 0.12; in experiment [3] it was 1.05 ± 0.028. The “TCF/Wnt firefly luciferase reporter signal” value amounted to 0.974 ± 0.024 in experiment [4] and 1.045 ± 0.0071 in experiment [5].

Turning to `COc1cnc(NS(=O)(=O)c2ccc(N)cc2)nc1`, the results for the cell viability in experiment [1], in experiment [2] and in experiment [3] were 0.973 ± 0.0057, 1.04 ± 0.035 and 1.03 ± 0.035, respectively. In addition, the “TCF/Wnt firefly luciferase reporter signal” value in experiment [4] is 1.04 ± 0.22; in experiment [5] it was 0.892 ± 0.055.

On to `COC(=O)C1=C(C)NC(C)=C(C(=O)OCCN(C)Cc2ccccc2)C1c1cccc([N+](=O)[O-])c1` (stereo not given), for which the cell viability in experiment [1] turned out to be 0.914 ± 0.074; in experiment [2], 1.02 ± 0.1; in experiment [3], 0.98 ± 0.042. The “TCF/Wnt firefly luciferase reporter signal” value came to 0.941 ± 0.13 in experiment [4] and 0.951 ± 0.065 in experiment [5].

Regarding `NC(=O)c1ccc[n+]([C@@H]2O[C@H](COP(=O)([O-])OP(=O)(O)OC[C@H]3O[C@@H](n4cnc5c(N)ncnc54)[C@H](O)[C@@H]3O)[C@@H](O)[C@H]2O)c1`, the cell viability worked out at 0.955 ± 0.11 in experiment [1], 0.956 ± 0.09 in experiment [2] and 0.942 ± 0.027 in experiment [3]. For the same molecule, the “TCF/Wnt firefly luciferase reporter signal” value stood at 1.1 ± 0.057 in experiment [4] and 1.24 ± 0.071 in experiment [5].

As for `CC(COc1ccccc1)N(CCCl)Cc1ccccc1` (stereo not given), the results for the cell viability in experiment [1], in experiment [2] and in experiment [3] were 1 ± 0.057, 1.05 ± 0.028 and 0.978 ± 0.025, respectively. The “TCF/Wnt firefly luciferase reporter signal” value in experiment [4] worked out at 1.05 ± 0.21; in experiment [5], 1.03 ± 0.014.

For `Cc1cnc(NC(=O)C2=C(O)c3ccccc3S(=O)(=O)N2C)s1`, the cell viability in experiment [1] came to 1.01 ± 0.04; in experiment [2], 1.05 ± 0.078; in experiment [3], 0.995 ± 0.079. In addition, the “TCF/Wnt firefly luciferase reporter signal” value in experiment [4] is 1.02 ± 0.031; in experiment [5], 1.03 ± 0.044.

In the case of `CN1CCC[C@@H]1Cc1c[nH]c2ccc(CCS(=O)(=O)c3ccccc3)cc12`, the cell viability in experiment [1] came out at 0.943 ± 0.028; in experiment [2] it was 1.05 ± 0.12; in experiment [3], 0.956 ± 0.023. Besides, the figures for the “TCF/Wnt firefly luciferase reporter signal” value in experiment [4] and in experiment [5] were 0.945 ± 0.18 and 1.04 ± 0.063, respectively.

Consider `CC1(C)C[C@@H]2C(=O)CC[C@H]3O[C@]3(C)CC[C@H]21`, for which the cell viability in experiment [1] came out at 1.09 ± 0.057; in experiment [2] it was 1.01 ± 0.073; in experiment [3], 1.02. Besides, the entries for the “TCF/Wnt firefly luciferase reporter signal” value in experiment [4] and in experiment [5] were 1.03 ± 0.047 and 0.985 ± 0.036, respectively.

As for `CO[C@H]1C[C@H](O[C@H]2[C@H](C)[C@@H](O[C@@H]3O[C@H](C)C[C@H](N(C)C)[C@H]3OC(C)=O)[C@@H](C)C[C@@]3(CO3)C(=O)[C@H](C)[C@@H](OC(C)=O)[C@@H](C)[C@@H](C)OC(=O)[C@@H]2C)O[C@@H](C)[C@@H]1OC(C)=O`, the cell viability in experiment [1] was 1.06; in experiment [2] it was 1.01 ± 0.19; in experiment [3], 0.956 ± 0.03. The “TCF/Wnt firefly luciferase reporter signal” value was determined as 1.03 ± 0.11 in experiment [4] and 0.945 ± 0.12 in experiment [5].

On to `CC1(C)CC[C@]2(C(=O)O)CC[C@]3(C)C(=CC[C@@H]4[C@@]5(C)CC[C@H](O)[C@@](C)(CO)[C@@H]5CC[C@]43C)[C@@H]2C1`, for which the cell viability in experiment [1] was 0.995 ± 0.16; in experiment [2], 1.025 ± 0.0071; in experiment [3], 1.01 ± 0.04. Moreover, the “TCF/Wnt firefly luciferase reporter signal” value came to 0.99 ± 0.042 in experiment [4] and 0.975 ± 0.078 in experiment [5].

Take `CC1(C)O[C@H]2[C@H](O)C[C@](O)(C(N)=O)C[C@H]2O1`: the cell viability in experiment [1] amounted to 1.08 ± 0.035; in experiment [2], 1.17 ± 0.15; in experiment [3], 1.09 ± 0.021. For the same molecule, the “TCF/Wnt firefly luciferase reporter signal” value was 1.07 ± 0.15 in experiment [4] and 0.916 ± 0.055 in experiment [5].

As for `COc1ccc(-c2coc3c(O)c(OC)ccc3c2=O)cc1`, the cell viability in experiment [1] was 0.969 ± 0.073; in experiment [2] it was 0.984 ± 0.08; in experiment [3], 0.99 ± 0.014. For the same molecule, the “TCF/Wnt firefly luciferase reporter signal” value in experiment [4] amounted to 1 ± 0.12; in experiment [5], 1.01 ± 0.095.

Turning to `Cc1cc(=O)oc2cc(O)c(O)cc12`, the cell viability was 0.951 ± 0.035 in experiment [1], 0.886 ± 0.071 in experiment [2] and 0.98 ± 0.057 in experiment [3]. The entries for the “TCF/Wnt firefly luciferase reporter signal” value in experiment [4] and in experiment [5] were 0.711 ± 0.25 and 1.085 ± 0.0071, respectively.

For `Cc1scc2c1N(C(=O)CN1CCN(C)CC1)c1ccccc1NC2=O`, the cell viability was found to be 1.03 ± 0.073 in experiment [1], 1 ± 0.071 in experiment [2] and 0.996 ± 0.034 in experiment [3]. The results for the “TCF/Wnt firefly luciferase reporter signal” value in experiment [4] and in experiment [5] were 0.984 ± 0.052 and 0.954 ± 0.04, respectively.

With `CC1(C)CC23C(=O)CCC(O)C2(C)CCC13` (stereo not given), the cell viability in experiment [1] was 1.05 ± 0.15; in experiment [2], 1.065 ± 0.0071; in experiment [3], 1.01 ± 0.049. For the same molecule, the “TCF/Wnt firefly luciferase reporter signal” value in experiment [4] was determined as 0.942 ± 0.11; in experiment [5], 1.04 ± 0.074.

In the case of `CC1=C(CC(=O)O)c2cc(F)ccc2/C1=C\c1ccc([S+](C)[O-])cc1` (stereo not given), the cell viability in experiment [1] stood at 0.941 ± 0.028; in experiment [2], 0.901 ± 0.018; in experiment [3], 0.949 ± 0.1. Also, the “TCF/Wnt firefly luciferase reporter signal” value in experiment [4] was found to be 1.03 ± 0.23; in experiment [5], 1.03 ± 0.12.

Turning to `COc1cc2nc(N(C)CCCNC(=O)C3CCCO3)nc(N)c2cc1OC` (stereo not given), the cell viability in experiment [1] turned out to be 1.01 ± 0.12; in experiment [2] it was 0.973 ± 0.053; in experiment [3] it was 0.985 ± 0.035. Besides, the results for the “TCF/Wnt firefly luciferase reporter signal” value in experiment [4] and in experiment [5] were 0.972 ± 0.069 and 0.905 ± 0.053, respectively.

In the case of `COc1cc(NS(C)(=O)=O)ccc1Nc1c2ccccc2nc2ccccc12`, the cell viability in experiment [1] is 1.11 ± 0.14; in experiment [2] it was 0.83 ± 0.09; in experiment [3], 1.03 ± 0.035. Besides, the “TCF/Wnt firefly luciferase reporter signal” value in experiment [4] came out at 0.973 ± 0.053; in experiment [5], 0.841 ± 0.11.

`CC1(C)O[C@@H]2C[C@H]3[C@@H]4CCC5=CC(=O)C=C[C@]5(C)[C@H]4[C@@H](O)C[C@]3(C)[C@]2(C(=O)CO)O1`: the cell viability in experiment [1] was found to be 0.999 ± 0.03; in experiment [2], 1.06 ± 0.05; in experiment [3] it was 0.977 ± 0.033. The “TCF/Wnt firefly luciferase reporter signal” value in experiment [4] amounted to 0.979 ± 0.086; in experiment [5], 0.9755 ± 0.0078.

Consider `CC12CCC(CC1)C(C)(C)O2`, for which the cell viability in experiment [1] was 0.996 ± 0.049; in experiment [2], 1.055 ± 0.0071; in experiment [3], 0.934 ± 0.019. For the same molecule, the “TCF/Wnt firefly luciferase reporter signal” value in experiment [4] worked out at 1.21 ± 0.18; in experiment [5], 1.11 ± 0.099.

Turning to `CCN(CC)CCCC(C)Nc1c2ccc(Cl)cc2nc2ccc(OC)cc12` (stereo not given), the values for the cell viability in experiment [1], in experiment [2] and in experiment [3] were 1.02 ± 0.014, 0.886 ± 0.19 and 1.05 ± 0.014, respectively. Besides, the “TCF/Wnt firefly luciferase reporter signal” value in experiment [4] amounted to 1.11 ± 0.042; in experiment [5], 0.888 ± 0.036.

With `CC1(C)O[C@@H]2C[C@H]3[C@@H]4CCC5=CC(=O)C=C[C@]5(C)[C@@]4(F)[C@@H](O)C[C@]3(C)[C@]2(C(=O)CO)O1`, the cell viability in experiment [1] is 0.955 ± 0.027; in experiment [2] it was 0.965 ± 0.024; in experiment [3] it was 1.03 ± 0.042. The “TCF/Wnt firefly luciferase reporter signal” value turned out to be 1.09 ± 0.021 in experiment [4] and 0.951 ± 0.051 in experiment [5].
